Reference: the OligoGym collection

Molecular target: NCAPG2
Experiment: pooled miR-30 sensor sort-seq; sequence = guide strand
Conditions: shRNA

| Sequence | sensor-assay potency score (higher = more potent) |
| --- | --- |
| TAGAACTCTGTAGTTTTCGTTC | -0.463 |
| TTAGTCTCCAGACTCCTCCTTA | 0.238 |
| TTCCATATTGTCTTCACCCTGG | -0.0247 |
| TATAATAACACATTCCAGTAGG | -0.388 |
| TTTACCTGCATTAATAACCAGG | -0.888 |
| TTGCAAAAACTCTCCAACCAGC | -0.983 |
| TAAGCAATGACGAATAACGTGA | 0.14 |
| TTCAATGCTATCCTCTTCCAAA | -0.814 |

Molecular target: NCF1
Experiment: as above
Conditions: shRNA

| Sequence | sensor-assay potency score (higher = more potent) |
| --- | --- |
| TAAGGTTTTATGGAACTCGTAG | 0.251 |
| AACATGTACACATAGTGCTGGC | -0.578 |
| TTATGGAACTCGTAGATCTCGG | -0.843 |
| TCTGACAGAACCACCAACCGCT | 0.511 |
| TTCATCTGACAGAACCACCAAC | -0.468 |
| TAGATCTCGGTGAAGCGCCGGT | 0.272 |
| TTTTGCAGGTACATGGACGGGA | 0.437 |
| TTTGTCTGGTTGTCCGTGGGGA | 0.0821 |
| TTTTTTGTCTGGTTGTCCGTGG | 0.905 |
| TTCCGCTTGGTGCTCTCGCTGC | -1 |
| TTGGTGCTCTCGCTGCAGCGGT | -1.07 |
| TGGAACTCGTAGATCTCGGTGA | 0.128 |

Molecular target: NCR3
Experiment: as above
Conditions: shRNA

| Sequence | sensor-assay potency score (higher = more potent) |
| --- | --- |
| TAGCTGAGGATGTTCTTTCTCC | -0.477 |
| TTCCAGGTCAGACATTTGCCCT | -1.63 |
| TCTCGGAACCACGTGACGGAGC | -0.976 |
| TATTGGGTGAATGACAGTGTTC | -1.59 |
| TCCAGGTCAGACATTTGCCCTG | -1.34 |
| TCTTTCTCCACCACCAGCCGAG | -1.09 |
| ATGTTCTTTCTCCACCACCAGC | -2.11 |
| TGGAACCACCTCATCTCGGAAC | -1.16 |
| ACTCTGCACACGTAGATGCTGG | -1.18 |
| TTCTTTCTCCACCACCAGCCGA | -1.65 |
| TTTGCCCTGGTAATAGACGGTG | -0.728 |
| AAGCTGACAGCATAGAATCCAG | -0.853 |

Molecular target: NCSTN
Experiment: as above
Conditions: shRNA

| Sequence | sensor-assay potency score (higher = more potent) |
| --- | --- |
| TCGAGCTCGAAGAAATCGCTGC | 0.0428 |
| TTGGAGTAAACACCAAACCCAT | -1.26 |
| AAGACAAACATGACATTGCGGG | -0.588 |
| TACTGTACAACATAAGTGGTGT | 0.405 |
| TGAGTCAACATTCTCTAACTGC | 0.0625 |
| TCAGCCTGAACTGTGTCGCTGA | 0.319 |
| TTCCACTGTATTTCTCTGCAGT | 0.342 |
| TAGCATGCTCCACACATTGTAA | -1.37 |
